The target in assay [1] is Progesterone receptor (Homo sapiens) (UniProt P06401). Kind of assay: qHTS assay to identify small molecule agonists of the progesterone receptor (PR) signaling pathway (AID 1346784; calls by dose curve; further: nearly all actives have a fitted effect of over 30% in size). In outline: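 Reporter assay, GripTite PR-UAS-bla HEK 293T cells: 16 hr exposure to DMSO-dissolved compounds at 37C, 5% CO2, in steroid-depleted (2% charcoal-stripped FBS) medium; beta-lactamase measured by FRET fluorescence.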
In general terms: In qHTS, concentration-response curves come from the screen itself.

Assay [2] shares this target. Kind of assay: qHTS assay to identify small molecule antagonists of the progesterone receptor (PR) signaling pathway (AID 1346795; active means well fitted inhibition curve with a large enough effect in the signal ratio in the repeat runs, not every such curve was filed as active; the % refers to the signal ratio). In outline: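 Stimulus R5020 at 1 nM final; cells HEK293T PR-UAS-bla; medium with 2% charcoal-stripped FBS; compound exposure 16 hr at 37C, 5% CO2; detection by FRET beta-lactamase substrate, 2 hr, room temperature.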
A short description of assay [3]: qHTS assay to identify small molecule antagonists of the progesterone receptor (PR) signaling pathway - cell viability counter screen (AID 1346798). Further: series mostly up to about 92 µM; nearly all actives have a fitted effect of over 50% in size. In outline:
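In the same plates used for the beta-lactamase readout, cell viability of compound- and R5020-treated PR-UAS-bla HEK293T cells (16 hr, 37C) was assessed by CellTiter-Glo luminescence.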

The nature of assay [4]: qHTS assay to identify small molecule agonists of the progesterone receptor (PR) signaling pathway - cell viability counter screen (AID 1346799; calls by dose curve; further: nearly all actives have a fitted effect of over 45% in size). In outline:
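Multiplexed viability read: CellTiter-Glo luminescence, 30 min RT, following LiveBLAzer FRET measurement on PR-UAS-bla HEK293T cells exposed to compounds 16 hr.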

Assay [5] is described as follows: qHTS assay to identify small molecule agonists of the TGF-beta/Smad signaling pathway - cell viability counter screen (AID 1346829). Further: top concentration of the series differs between compounds; nearly all actives have a fitted effect of over 45% in size. In outline: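 Luminescence from CellTiter-Glo, read after a 30 min room-temperature incubation, gives cell viability of SBE-bla HEK 293T cells treated 5 hr with compounds at 37 C.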
The nature of assay [6]: qHTS assay to identify small molecule agonists of the TGF-beta/Smad signaling pathway (AID 1346859; active means well fitted activation curve with a large enough effect in the signal ratio in the repeat runs, not every such curve was filed as active; the % refers to the signal ratio; further: series mostly up to about 77 µM). In outline: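 Screening used HEK 293T SBE-bla cells at 4,000/well. Test agents: 5 hr, 37 C. Detection: FRET substrate, 2 hr RT, then excitation 405 nm with emissions at 460 and 530 nm.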
Assay [7] in a line: Human pregnane X receptor (PXR) small molecule agonists, qHTS cell viability counter screen (AID 1346977). Further: nearly all actives have a fitted effect of over 50% in size. In outline: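 In each well, the PXR reporter HepG2 line was checked for viability: CellTiter-Fluor reagent added 23hr post-dosing, fluorescence read after 1hr incubation at 37C.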
A short description of assay [8]: Caspase-3/7 induction in CHO-K1 cells by small molecules, qHTS cell viability counter screen (AID 1346979). Further: nearly all actives have a fitted effect of over 35% in size. In outline:
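Following a 5hr settling period, CHO-K1 cells at 1,500 per well received DMSO-dissolved compounds. Cell viability was quantified 16hr later by CellTiter-Fluor fluorescence, measured after 1hr with reagent at 37C.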

Assay [9] in a line: Caspase-3/7 induction in CHO-K1 cells by small molecules, qHTS assay (AID 1346980). Further: nearly all actives have a fitted effect of over 15% in size. In outline:
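Wild-type cells were seeded at 1,500 per well and settled 5 hr at 37 C, 5% CO2, then exposed to DMSO-dissolved compounds for 17 hr. Caspase-Glo 3/7 reagent was added, and luminescence was read after 30min at room temperature.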

Assay [10] is described as follows: Caspase-3/7 induction in HepG2 cells by small molecules, qHTS cell viability counter screen (AID 1346981). Further: series mostly up to about 92 µM; nearly all actives have a fitted effect of over 30% in size. In outline:
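Counter screen for cytotoxicity: HepG2 exposed 16 hr to compounds, then CellTiter-Fluor viability signal (fluorescence, 1 hr reagent incubation).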

Assay [11] has as its target Nuclear receptor subfamily 1 group I member 2 (Homo sapiens) (UniProt O75469). Briefly: Human pregnane X receptor (PXR) small molecule agonists, qHTS assay (AID 1346982). Further: nearly all actives have a fitted effect of over 35% in size. Further: potency means the concentration at half of the fitted maximal effect. In outline:
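Luminescence (ONE-Glo, 30 min RT) after 24 hr compound exposure of PXR-Luc HepG2 cells; cells rested 5 hr post-plating in 5% charcoal-stripped FBS medium.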

For assay [12], the target named is Cytochrome P450 2D6 (Homo sapiens) (UniProt P10635). Kind of assay: Cytochrome P450 Family 2 Subfamily D Member 6 (CYP2D6) small molecule antagonists: luciferase reporter qHTS assay (AID 1671196). Further: nearly all actives have a fitted effect of over 50% in size. Further: potency means the concentration at half of the fitted maximal effect. In outline: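 Inhibition of CYP2D6 was gauged by loss of luminescence, since light produced tracks the luciferin generated from a proluciferin substrate. A 10 min room-temperature preincubation preceded 1 h NADPH-supported turnover.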

The nature of assay [13]: Caspase-3/7 induction in HepG2 cells by small molecules, qHTS assay (AID 1346978). Further: nearly all actives have a fitted effect of over 15% in size. In outline:
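Wild-type HepG2 cells (2,000/well) were settled 5 h at 37 C, 5% CO2, then exposed to compounds in DMSO for 17 h. Caspase-3/7 activity was read by luminescence 30 min after adding Caspase-Glo 3/7 reagent at room temperature.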

In assay [14] the target is Thyrotropin-releasing hormone receptor (Homo sapiens) (UniProt P34981). Kind of assay: qHTS assay to identify small molecule antagonists of the thyrotropin-releasing hormone receptor (TRHR) signaling pathway (AID 1346877; active means well fitted inhibition curve with a large enough effect in the repeat runs, not every such curve was filed as active; further: series mostly up to about 51 µM). In outline:
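In this cell-based calcium flux format, HEK293 cells expressing TRHR received test compound for 5 min before the agonist TRH (1 nM final). Dye loading lasted 2 h at 37 °C.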

Assay [15] concerns the target Nuclear receptor subfamily 1 group I member 2 (Rattus norvegicus) (UniProt Q9R1A7). Kind of assay: Rat pregnane X receptor (rPXR) activation by small molecules, qHTS assay (AID 1346983). Further: nearly all actives have a fitted effect of over 20% in size. As to conditions: rPXR luciferase reporter cells, One-Glo luminescence, 24 h; max activation: active compounds read high. In outline:
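Cell-based rPXR luciferase reporter assay, 2,000 cells per well, rested 5hr at 37 C before compound addition in DMSO, then 24 hr at 37 C. One-Glo reagent was added and luminescence read after 30 min at room temperature.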

The target of assay [16] is Nuclear receptor subfamily 1 group I member 2 (Homo sapiens) (UniProt O75469). Kind of assay: CYP3A4 induction through human pregnane X receptor (PXR) by small molecules, qHTS assay (AID 1346984). Further: nearly all actives have a fitted effect of over 40% in size. In outline:
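DPX-2 reporter cells; 24h cpd, 37C; Luciferin-IPA 3uM final x3h; One-Glo 30 min RT; lumi read.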

Assay [17] in a line: qHTS assay to identify small molecule antagonists of the TGF-beta/Smad signaling pathway - cell viability counter screen (AID 1346824). Further: nearly all actives have a fitted effect of over 50% in size. In outline:
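SBE-bla HEK 293T cells were plated overnight at 37 C, then given compounds in DMSO plus TGF-beta1 (added as 0.25 ng/mL solution) for 5 hr. After the bla read, CellTiter-Glo was added to the same wells and luminescence read after 30 min at room temperature.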

Assay [18] addresses Cytochrome P450 2C19 (Homo sapiens) (UniProt P33261). Briefly: Cytochrome P450 Family 2 Subfamily C Member 19 (CYP2C19) small molecule antagonists: luciferase reporter qHTS assay (AID 1671197). Further: nearly all actives have a fitted effect of over 65% in size. Further: potency means the concentration at half of the fitted maximal effect. In outline:
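CYP2C19 P450-Glo, 1536-well qHTS. Cpd + enzyme/proluciferin substrate 10 min RT; + NADPH regen, 37C 1 h; stop with luciferin detection reagent, 20 min RT, luminescence (RLU). Pos ctrl ketoconazole.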

Each structure is given as a SMILES string. Values without a mark were called inactive. Inconclusive results are not listed. Activity calls are given as the source filed them. Unless noted, the call rests on the fitted dose curve; in most records, active means well fitted curve in the direction sought with a large enough effect in the repeat runs; inconclusive means weak or mixed curves; inactive means no such curve, though single readings can be large; an effect the other way counts as inactive or inconclusive.
On the % scale 0 is the no-effect control and ±100 the full control effect.

Sequence of Progesterone receptor (Homo sapiens) (P06401 whole entry, looked up): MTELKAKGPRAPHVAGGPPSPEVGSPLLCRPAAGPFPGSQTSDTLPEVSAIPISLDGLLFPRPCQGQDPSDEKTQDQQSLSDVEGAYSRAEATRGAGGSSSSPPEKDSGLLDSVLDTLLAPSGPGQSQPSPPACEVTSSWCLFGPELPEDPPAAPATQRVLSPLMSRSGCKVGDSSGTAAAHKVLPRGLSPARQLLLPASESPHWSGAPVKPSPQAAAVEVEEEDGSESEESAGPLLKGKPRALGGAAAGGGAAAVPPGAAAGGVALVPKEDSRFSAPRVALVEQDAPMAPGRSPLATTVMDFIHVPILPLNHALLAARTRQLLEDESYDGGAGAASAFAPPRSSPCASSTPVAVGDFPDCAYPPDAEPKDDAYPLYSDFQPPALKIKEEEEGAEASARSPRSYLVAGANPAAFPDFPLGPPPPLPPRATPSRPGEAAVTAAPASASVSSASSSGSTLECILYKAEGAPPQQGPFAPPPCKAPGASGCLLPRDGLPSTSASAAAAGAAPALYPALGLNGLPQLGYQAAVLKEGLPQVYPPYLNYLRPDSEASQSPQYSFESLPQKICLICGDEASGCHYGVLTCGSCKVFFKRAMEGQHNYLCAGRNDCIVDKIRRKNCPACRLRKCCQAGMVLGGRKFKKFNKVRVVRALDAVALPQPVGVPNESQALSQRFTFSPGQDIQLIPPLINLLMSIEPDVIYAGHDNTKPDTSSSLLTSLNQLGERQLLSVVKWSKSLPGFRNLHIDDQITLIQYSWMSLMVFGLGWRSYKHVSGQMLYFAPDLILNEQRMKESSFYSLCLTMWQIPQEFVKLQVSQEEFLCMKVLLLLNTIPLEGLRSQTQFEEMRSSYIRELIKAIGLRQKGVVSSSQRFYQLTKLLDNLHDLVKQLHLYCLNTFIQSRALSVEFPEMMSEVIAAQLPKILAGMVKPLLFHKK
Sequence of Cytochrome P450 2D6 (Homo sapiens) (P10635 whole entry, looked up): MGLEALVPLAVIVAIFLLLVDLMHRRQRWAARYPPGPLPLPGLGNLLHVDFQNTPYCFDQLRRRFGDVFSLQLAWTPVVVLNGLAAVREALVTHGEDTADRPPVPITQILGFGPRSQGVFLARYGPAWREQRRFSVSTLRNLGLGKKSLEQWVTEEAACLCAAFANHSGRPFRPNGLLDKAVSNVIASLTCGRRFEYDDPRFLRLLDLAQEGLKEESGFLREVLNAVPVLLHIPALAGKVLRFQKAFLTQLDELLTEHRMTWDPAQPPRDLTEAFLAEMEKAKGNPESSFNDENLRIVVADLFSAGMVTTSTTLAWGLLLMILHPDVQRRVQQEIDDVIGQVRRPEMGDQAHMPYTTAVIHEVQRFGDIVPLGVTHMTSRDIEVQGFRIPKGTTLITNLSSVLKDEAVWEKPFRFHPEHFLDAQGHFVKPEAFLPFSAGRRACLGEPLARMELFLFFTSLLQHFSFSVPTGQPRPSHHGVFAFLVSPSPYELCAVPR
Sequence of Nuclear receptor subfamily 1 group I member 2 (Homo sapiens) (O75469 whole entry, looked up): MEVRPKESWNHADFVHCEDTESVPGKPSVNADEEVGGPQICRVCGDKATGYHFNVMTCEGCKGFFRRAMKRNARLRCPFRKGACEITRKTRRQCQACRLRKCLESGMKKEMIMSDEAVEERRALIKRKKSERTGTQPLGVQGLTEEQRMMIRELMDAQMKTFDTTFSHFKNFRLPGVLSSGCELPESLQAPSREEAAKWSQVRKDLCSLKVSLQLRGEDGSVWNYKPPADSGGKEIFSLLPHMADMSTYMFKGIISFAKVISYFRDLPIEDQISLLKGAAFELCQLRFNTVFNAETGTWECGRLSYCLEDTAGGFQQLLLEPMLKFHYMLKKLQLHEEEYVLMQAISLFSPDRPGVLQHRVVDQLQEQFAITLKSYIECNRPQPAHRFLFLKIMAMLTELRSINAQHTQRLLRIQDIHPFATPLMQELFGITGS
Sequence of Cytochrome P450 2C19 (Homo sapiens) (P33261 whole entry, looked up): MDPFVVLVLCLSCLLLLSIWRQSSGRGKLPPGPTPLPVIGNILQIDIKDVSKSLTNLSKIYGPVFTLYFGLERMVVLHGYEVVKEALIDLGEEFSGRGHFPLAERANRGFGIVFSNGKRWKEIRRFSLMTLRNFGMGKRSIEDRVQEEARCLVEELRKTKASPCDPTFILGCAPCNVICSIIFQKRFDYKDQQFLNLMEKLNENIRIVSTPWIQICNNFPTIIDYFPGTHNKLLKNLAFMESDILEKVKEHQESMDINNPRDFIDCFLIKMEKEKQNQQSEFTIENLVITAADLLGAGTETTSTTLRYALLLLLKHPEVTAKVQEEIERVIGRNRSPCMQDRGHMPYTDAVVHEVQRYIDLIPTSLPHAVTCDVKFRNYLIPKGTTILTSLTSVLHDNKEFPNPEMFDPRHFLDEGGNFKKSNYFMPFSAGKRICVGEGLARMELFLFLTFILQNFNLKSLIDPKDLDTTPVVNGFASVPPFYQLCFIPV
Sequence of Thyrotropin-releasing hormone receptor (Homo sapiens) (P34981 whole entry, looked up): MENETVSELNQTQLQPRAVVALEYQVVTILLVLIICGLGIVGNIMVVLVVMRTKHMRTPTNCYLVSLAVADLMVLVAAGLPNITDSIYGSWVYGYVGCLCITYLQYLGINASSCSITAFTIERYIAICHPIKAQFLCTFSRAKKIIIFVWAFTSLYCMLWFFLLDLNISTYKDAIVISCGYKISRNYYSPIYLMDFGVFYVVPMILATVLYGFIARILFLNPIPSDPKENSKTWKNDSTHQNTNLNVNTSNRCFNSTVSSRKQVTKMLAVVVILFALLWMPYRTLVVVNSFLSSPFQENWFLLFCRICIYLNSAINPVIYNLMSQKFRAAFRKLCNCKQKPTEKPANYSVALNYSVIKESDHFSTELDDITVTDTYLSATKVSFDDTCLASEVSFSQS
Sequence of Nuclear receptor subfamily 1 group I member 2 (Rattus norvegicus) (Q9R1A7 whole entry, looked up): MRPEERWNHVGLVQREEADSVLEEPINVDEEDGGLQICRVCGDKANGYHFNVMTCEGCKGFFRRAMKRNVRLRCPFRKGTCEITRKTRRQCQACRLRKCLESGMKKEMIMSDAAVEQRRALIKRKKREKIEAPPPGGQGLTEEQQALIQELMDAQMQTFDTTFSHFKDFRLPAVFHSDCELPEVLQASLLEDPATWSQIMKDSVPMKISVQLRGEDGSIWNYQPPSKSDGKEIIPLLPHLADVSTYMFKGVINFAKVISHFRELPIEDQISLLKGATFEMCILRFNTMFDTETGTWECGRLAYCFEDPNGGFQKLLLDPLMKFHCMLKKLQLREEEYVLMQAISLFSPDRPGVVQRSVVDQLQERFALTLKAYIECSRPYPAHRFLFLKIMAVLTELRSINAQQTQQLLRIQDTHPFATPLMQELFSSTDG

Regarding `CC1=CCC(C(C)C)C=C1` (configuration not stated), the result in assay [1] and in assay [6] was inactive. The Potency result in [2], in [3], in assay [4], in assay [5], in assay [7] and in assay [8] was “inactive” each time. The Potency entry in assay [9] and in [10] was “inactive” each time. In addition, the Potency was 30.6 µM (active) in assay [11] and 71 µM (active) in assay [12].
Turning to `CCCCCCCCC(CO)CCCCCC` (configuration not stated), the result in assay [1], in [6] and in assay [13] was inactive. Moreover, the Potency entry in assay [2], in [3], in assay [4], in assay [5], in assay [7] and in assay [9] was “inactive” each time. For the same compound, the Potency result in assay [10], in [11] and in [12] was “inactive” each time.
Consider `CC[C@H](C)[C@H](N)C(=O)O`, for which the outcome in assay [1], in [6], in assay [14] and in [13] was inactive. Moreover, the Potency entry in assay [2], in assay [3], in assay [4], in assay [5], in [7] and in [8] was “inactive” in each case. Further, the Potency entry in [9], in assay [10], in assay [11], in [16] and in assay [12] was “inactive” in each case. The max activation in assay [15] was -0.0819%.
For `CC(C)c1cccc(C(C)C)c1NC(=O)NS(=O)(=O)c1cc(C(C)(C)O)co1`, the outcome in assay [1], in assay [6] and in assay [13] was inactive. Moreover, the Potency result in [2], in assay [3], in [4], in assay [17], in assay [5] and in [7] was “inactive” throughout. Besides, the Potency result in assay [8], in [9], in assay [10], in assay [11] and in [12] was “inactive” throughout. Moreover, the Potency in [18] was 11.2 µM (active).
As for `Nc1nc(N)c(-c2ccccc2)s1`, the result in [1], in assay [6] and in assay [13] was inactive. Also, the Potency result in assay [2], in assay [3], in assay [4], in [17], in [5] and in [7] was “inactive” each time. The Potency result in assay [9], in [10], in [11], in assay [16], in assay [12] and in [18] was “inactive” each time. In addition, the max activation in [15] is -3.93%.
On to `CC(C)NCC(O)COc1ccc(CC(N)=O)cc1` (configuration not stated), for which the compound was called inactive in assay [1], in assay [6], in assay [14] and in [13]. Also, the Potency entry in assay [2], in assay [3], in assay [4], in assay [5], in [7] and in assay [8] was “inactive” each time. Besides, the Potency entry in assay [9], in assay [10] and in assay [11] was “inactive” throughout.
Turning to `CC(C)c1ccccc1C(C)C`, the compound was classed as inactive in assay [1], in assay [6] and in assay [13]. For the same compound, the Potency result in assay [2], in assay [3], in assay [4], in assay [5], in assay [7] and in assay [8] was “inactive” throughout. Further, the Potency result in [9], in [10] and in assay [11] was “inactive” each time. Moreover, the Potency in [18] was 39.9 µM (active).

The values above are taken from PubChem BioAssay (Tox21).
